Screening data (PubChem BioAssay)
TIM10 inh: growth inhibitors of TIM10 yeast strain | S. cerevisiae TIM10 strain growth, BacTiter-Glo luminescence, 24 h | inhibition, % at 10 µM | 1.4% of 330,000 active | AID 463195;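 active means inhibition of 40% or more at the single tested concentration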;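 further: wild-type TIM10 isogenic control strain grown at permissive 25 °C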
tim10-1 inh: inhibits growth of tim10-1 mutant yeast; S. cerevisiae tim10-1 ts strain growth, BacTiter-Glo, 24 h; inhibition, % at 20 µM; 2.2% of 330,000 active;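 active means inhibition of at least 40%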;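 further: mutant grown at 25 °C; 0% = DMSO wells with yeast and 100% = wells holding no yeast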
SKKanGAS inh: SKKanGAS growth inhibition; S. pyogenes SKKanGAS, kanamycin growth, BacTiter-Glo, 6 h; inhibition, % at 7.5 µM; 1.3% of 300,000 active; AID 1662;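 active means mean replicate score, as percent of positive control median, at least 50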;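 further: strain carries kanamycin resistance gene driven by streptokinase promoter and grows in 40 µg/ml kanamycin; loss of luminescence reflects streptokinase promoter inhibition or plain growth inhibition; 0% = median of DMSO wells and 100% = positive control at its reference dose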
NALP3 yeast inh: inhibitors of NALP3 inflammasome in yeast; inhibition, % at 10 µM; 0.39% of 330,000 active; Yeast reconstituted NLRP3/ASC/caspase-1, beta-gal luminescence, 24 h;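 active means inhibition of 50% or more; inactive means inhibition below 50%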;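 further: plate controls were induced DMSO wells for no effect and uninduced yeast grown without galactose for full effect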
tim23-1 inh: growth inhibitors of tim23-1 mutant yeast | inhibition, % at 20 µM | S. cerevisiae tim23-1 growth, BacTiter-Glo luminescence, 24 h | 1.3% of 330,000 active;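 active means growth inhibition of the mutant yeast at or above 50%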;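 further: temperature-sensitive mutant grown at 25 °C; plate controls were DMSO-treated mutant yeast for no effect and medium wells lacking yeast for full effect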
tim10-1 confirm: tim10-1 yeast growth inhibition, confirmed | shares compounds with tim10-1 inh | S. cerevisiae tim10-1 ts strain growth, BacTiter-Glo, 24 h | inhibition, % at 20 µM | 56% of 7,400 active | AID 463213;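 active means inhibition of yeast growth at or above a set limit in either of two repeat tests at 20 µM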;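 further: tim10-1 mutant grown at permissive 25 °C to find synthetic lethal compounds; 0% = DMSO yeast wells and 100% = medium wells without yeast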
TIM10 conf: TIM10 yeast growth inhibition, confirmed. inhibition, % at 10 µM. 63% of 4,600 active. shares compounds with TIM10 inh. S. cerevisiae tim10 strain growth, BacTiter-Glo luminescence, 24 h;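 active means inhibition of yeast growth at or above a set limit in either of two replicates at 10 µM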;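 further: this counterscreen used the strain with wild-type TIM10; 0% = yeast with DMSO and 100% = medium wells lacking yeast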
An asterisk follows results filed as active; ? = inconclusive; . = no result shown. Compounds with a hit are over-represented: about 4.6% of the library has one in this group of screens.

SMILES | TIM10 inh | tim10-1 inh | SKKanGAS inh | NALP3 yeast inh | tim23-1 inh | tim10-1 confirm | TIM10 conf
COc1ccc(NC(=O)N2CCCC(c3nc(-c4ccc(OC)cc4)no3)C2)cc1 (configuration not stated) | -4.6 | 21.6 | -23.8 | 19.1 | 29.0 | . | .
COc1cc2c(cc1OC)CN(C(=O)CN1C(=O)c3ccc([N+](=O)[O-])cc3C1=O)CC2 | 12.6 | 16.3 | -8.0 | 17.8 | 4.0 | . | .
O=C(O)c1ccc(N=Nc2c(-c3ccccc3)[nH]oc2=O)cc1 | 10.1 | 1.3 | 2.1 | 1.6 | 7.7 | . | .
CCC(=O)N(CCC(c1ccc(C)cc1)c1ccco1)Cc1ccco1 (configuration not stated) | -3.9 | -4.0 | 10.8 | 3.6 | 21.2 | . | .
Cc1ccc(S(=O)(=O)CCC(=O)OCC(=O)Nc2cc(F)ccc2C)cc1 | 12.3 | 23.1 | 4.3 | 18.0 | 8.6 | . | .
COCCOC(=O)C(C#N)c1nc2ccccc2nc1N1CCCC1 (configuration not stated) | 24.0 | 30.3 | 9.8 | 19.5 | 38.2 | . | .
CN(C(=O)COC(=O)c1ccc2c(c1)OCCO2)c1ccccc1 | 49.8* | 44.1* | -0.1 | 2.8 | 47.9 | 47.5* | 43.0*
Cc1cccc(NC(=O)c2ccc([N+](=O)[O-])s2)c1C | 60.7* | 65.8* | 13.8 | -1.9 | 16.4 | 55.2* | 53.0*
Cc1ccc(NC(=O)c2cc(S(=O)(=O)NCCC3=CCCCC3)ccc2F)cc1 | 54.3* | 49.7* | 16.3 | 8.7 | 42.0 | 41.0* | -11.6
O=C(CCN1C(=O)CSc2ccccc21)Nc1ccc(OC(F)(F)F)cc1 | -1.8 | 7.6 | . | 26.4 | 29.4 | . | .
CCCn1cnc2cc(NCc3ccc(Br)cc3)ccc21 | 51.6* | 42.7* | -1.9 | 44.2 | 45.3 | 16.6 | 50.2*
COc1cc(C(=O)OCC(=O)c2cc(C)n(C)c2C)cc(OC)c1OC | 44.6* | 41.7* | 1.9 | 2.3 | 37.6 | 31.8 | 8.2
Cc1cccc[n+]1CCCCCCCCCC[n+]1ccccc1C | 45.6* | 51.5* | -14.0 | 14.2 | 49.8 | 70.3* | 47.2*
c1ccc(Nc2cc(-c3ccccc3)nc3ncnn23)cc1 | 56.7* | 48.0* | -3.4 | 14.0 | 34.6 | 42.7* | 48.3*
COc1ccc(CNC(=O)c2ccc(N3CCC4(CC3)CC(c3ccc(Cl)cc3)=NO4)c(NC(=O)Cc3ccc(F)cc3)c2)cc1 | -15.0 | 4.4 | . | 23.5 | -1.5 | . | .
COc1ccc(C(C[N+](=O)[O-])c2c(C)[nH]c3ccccc23)cc1OC (configuration not stated) | 18.5 | 35.2 | -1.1 | 27.8 | 30.6 | . | .
C=CC[n+]1c(-c2ccc(C)cc2)csc1Nc1c(C)n(C)n(-c2ccccc2)c1=O | 29.9 | 40.6* | 16.4 | 16.9 | 38.8 | 24.2 | .
N#CCSc1nc(-c2ccccc2)c2cc(Cl)ccc2n1 | 0.9 | 28.2 | -6.3 | -9.2 | 9.3 | . | .
Cc1ccc(Oc2nnc(-c3cccs3)c3ccccc23)cc1C | 46.2* | 45.9* | 11.2 | 15.8 | 41.6 | 20.4 | 13.4
COc1cc(S(=O)(=O)N2CCN(c3ccccc3)CC2)ccc1Cl | 3.4 | -3.3 | 1.7 | 2.4 | 13.0 | . | .
Cc1cccc(C)c1NC(=O)c1ccc([N+](=O)[O-])s1 | 58.9* | 66.1* | 1.6 | -10.9 | -82.6 | 54.2* | 52.8*
O=C(c1ccc2nc[nH]c2c1)N1CCN(c2cccc(C(F)(F)F)c2)CC1 | 28.3 | 37.1 | -8.1 | -11.2 | 33.6 | . | .
COc1ccc(CNC(=S)Nc2cccc(F)c2)cc1 | 8.8 | 13.6 | 2.8 | 19.1 | 31.6 | . | .
Cc1cc(C)cc(NC(=S)NC(=O)Cc2ccccc2)c1 | 40.3* | 44.2* | 2.7 | 23.0 | 46.6 | 30.2* | 40.5*
O=c1c2ccccc2oc2ccc(NCCCN3CCOCC3)cc12 | 10.3 | 26.1 | -7.8 | 11.0 | 29.5 | . | .
SMILES | TIM10 inh | tim10-1 inh | SKKanGAS inh | NALP3 yeast inh | tim23-1 inh | tim10-1 confirm | TIM10 conf
COCCNC(=O)C(c1ccc(F)cc1)N(C(=O)CCC(=O)Nc1ccccn1)c1ccc(C)cc1 (configuration not stated) | 4.0 | -15.4 | -5.4 | 21.2 | -8.0 | . | .
S=C(NCc1ccco1)Nc1cc(Cl)c(Cl)cc1Cl | 42.3* | 44.1* | 6.6 | 27.0 | 42.8 | 28.4 | -20.9
COc1ccc(Cn2c(SCc3ccc(C)cc3)nc3cc(OC)c(OC)cc3c2=N)cc1Cl | 61.9* | 90.3* | 101.8* | 18.9 | 41.6 | 87.0* | -6.1
N/C(=N\OC(=O)CCCOc1ccc(Cl)cc1Cl)c1ccncc1 | 42.7* | 53.8* | 17.2 | 11.2 | 5.7 | 30.4* | 3.6
Cc1ccc(OC(F)F)c(NC(=O)Nc2cccc(C(F)(F)F)c2)c1 | 50.9* | 46.8* | 38.6 | -1.9 | 38.0 | 44.8* | 57.7*
O=C(CCl)NNC(=O)c1c(O)c2ccccc2[nH]c1=O | -23.6 | -40.1 | 3.6 | 7.6 | 11.1 | . | .
Nc1nc2ccccc2n1/N=C/c1ccc2c(c1)OCO2 | 16.8 | 0.7 | 9.0 | 8.0 | 12.6 | . | .
O=C(Nc1cccc(NC(=O)c2ccc([N+](=O)[O-])o2)c1)c1ccco1 | 66.6* | 72.0* | ? | 6.9 | 11.1 | 65.8* | 67.2*
Cc1ccc(-n2ncc3c(=O)n(CC(=O)N(C(C)C)C(C)C)cnc32)cc1 | -2.8 | 1.3 | -3.6 | 11.2 | 15.6 | . | .
C/C(=N\Nc1nc(C)cc(-c2ccccc2)n1)c1cccc(N)c1 | 15.1 | 20.4 | 7.8 | 20.7 | 36.4 | . | .
Cc1ccc(N=Cc2c(O)n(C)c(=O)n(C)c2=O)nc1 | 43.1* | 40.4* | 1.1 | 8.2 | 24.7 | 17.0 | 33.5*
O=c1c2cc(F)ccc2sn1-c1ccccc1 | 47.3* | 45.5* | . | 18.0 | 37.6 | 55.7* | 76.8*
Cc1[nH]nc2c1-c1nc3ccccc3nc1C(C)(C)C2 | 44.2* | 44.1* | 15.1 | -2.8 | 37.9 | 34.9* | 24.9
COc1cccc(NC(=O)CSc2nc3ccccc3c(=O)n2CCCC(=O)NCC2CCCO2)c1 (configuration not stated) | 11.4 | 5.1 | -1.2 | 15.6 | -11.2 | . | .
COc1ccc2cc(C)c3nnc(SCC(=O)Nc4cc(OC)c(OC)cc4C(=O)O)n3c2c1 | 4.0 | 29.9 | 9.2 | 5.3 | 16.3 | . | .
c1cncc(CNc2nc(-c3cccnc3)nc3ccccc23)c1 | -14.3 | 12.7 | 3.7 | 14.9 | 19.6 | . | .
O=C1Cc2cc(S(=O)(=O)NCc3ccc(F)cc3)ccc2N1 | 6.1 | 10.8 | . | 0.1 | -0.2 | . | .
O=C(NC1CCCC1)C(c1ccc(Cl)cc1)N(Cc1ccc(F)cc1)C(=O)CCl (configuration not stated) | 46.6* | 48.9* | -9.0 | -2.7 | 46.4 | 40.2* | -1.1
Clc1ccc(C2CC(c3cccs3)n3ncnc3N2)c(Cl)c1 (configuration not stated) | 34.4 | 40.5* | -4.2 | -0.5 | 45.2 | 25.4 | .
C=CCn1c(SCc2c(F)cccc2Cl)nnc1-c1ccco1 | 50.6* | 41.0* | 1.0 | 8.8 | 45.5 | 37.0* | 23.2
CC(C)Cc1ccc(S(=O)(=O)NCC2CCCO2)cc1 (configuration not stated) | -1.9 | 7.2 | 8.4 | 20.4 | 15.0 | . | .
COc1cc2c(cc1OC)C(c1ccc(-c3ccccc3Cl)o1)=NCC2 | 45.6* | 46.0* | 1.6 | 27.5 | 49.0 | 40.4* | 47.3*
O=C(Nc1ccccc1N1CCOCC1)c1ccccc1[N+](=O)[O-] | -5.5 | 16.1 | 5.4 | 0.8 | 11.3 | . | .
COc1ccccc1/C=c1\sc2nc(-c3ccccc3OC)nn2c1=O | 50.0* | 48.6* | . | 14.6 | 47.2 | 54.2* | 23.6
